From PubChem
CHRM1 agonist: human M1 muscarinic receptor agonism | P11229 | CHO-K1 hM1, Fluo-8 calcium fluorescence, agonist mode; 0% DMSO, 100% acetylcholine EC100 | activation, % at 3 µM | 360,000 compounds, 0.33% hits | AID 588814;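 active means activation above the run's mean compound activation plus 3 SD, cut at about 16% in these data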;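 further: peak over basal fluorescence ratio within a 140 s kinetic read after compound addition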
Target sequence (P11229 whole entry, looked up): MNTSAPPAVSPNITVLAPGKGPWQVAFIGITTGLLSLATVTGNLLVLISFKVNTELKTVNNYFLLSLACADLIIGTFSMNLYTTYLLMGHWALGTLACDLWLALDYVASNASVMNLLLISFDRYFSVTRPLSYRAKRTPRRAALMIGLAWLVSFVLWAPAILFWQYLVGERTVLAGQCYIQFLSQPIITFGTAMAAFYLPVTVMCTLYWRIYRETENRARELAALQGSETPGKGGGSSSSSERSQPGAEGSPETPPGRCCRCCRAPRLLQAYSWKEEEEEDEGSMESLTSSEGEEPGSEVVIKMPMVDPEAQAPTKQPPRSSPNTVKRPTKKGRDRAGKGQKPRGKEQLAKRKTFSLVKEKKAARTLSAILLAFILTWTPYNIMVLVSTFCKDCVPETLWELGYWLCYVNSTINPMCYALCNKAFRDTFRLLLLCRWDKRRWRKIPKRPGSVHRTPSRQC
CHO-K1 Ca antag: counter-screen for M1 antagonists: effect in parental CHO-K1 cells; ATP-induced calcium, Fluo-8 fluorescence; inhibition, % at 3 µM; 360,000 compounds, 0.6% hits; AID 602250;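 active means inhibition above a per-plate cutoff, the plate's mean sample inhibition plus 3 SD, cut at about 24% in these data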;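 further: 0% = DMSO plus EC80 ATP and 100% = DMSO alone without ATP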
M1 ag parental: M1 agonist counterscreen hit in parental CHO-K1 cells. Fluo-8 calcium fluorescence; scaled to maximal ATP response, vehicle zero. activation, % at 3 µM. 360,000 compounds, 0.48% hits. AID 602248; in the data active means activation above about 15%;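 further: untransfected CHO-K1 host cells lacking M1 receptor as counterscreen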
M1 PAM parental: nonselective activator or artifact in parental CHO-K1 calcium assay; ATP EC20, Fluo-8 calcium fluorescence; 0% at ATP EC20, 100% at ATP max; activation, % at 3 µM; 360,000 compounds, 0.02% hits;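 active means activation above the run cutoff, the mean activation of all test compounds plus 3 SD, cut at about 40% in these data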;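 further: peak over basal fluorescence ratio in a 140 s read after ATP addition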
CHRM1 antagonist: human CHRM1 antagonism | P11229 | CHO-K1 hM1, Fluo-8 calcium fluorescence, ACh EC80 antagonist | inhibition, % at 3 µM | 360,000 compounds, 1.3% hits | AID 588852;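 active means percent inhibition above its own plate's cutoff, namely the mean of that plate's compound wells plus 3 SD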;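 further: peak over basal fluorescence ratio during 140 s after agonist addition; 0% = ACh EC80 plus DMSO and 100% = DMSO alone without agonist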
CHRM1 PAM: positive allosteric modulators of human M1 muscarinic receptor | activation, % at 3 µM | AID 588819 | P11229 | CHO-K1 hM1, Fluo-8 calcium fluorescence, ACh EC20; 0% = ACh EC20, 100% = maximal ACh | 360,000 compounds, 0.088% hits; in the data active means activation above about 19%, passing the limit was not always enough
Starred values were filed as active, the others as inactive; . = no result shown. The list is not random: actives were taken first. Their share in the collection is about 2.3%.

SMILES | CHRM1 agonist | CHO-K1 Ca antag | M1 ag parental | M1 PAM parental | CHRM1 antagonist | CHRM1 PAM
CN(C)CCNc1ccc(Cl)cc1[N+](=O)[O-] | -8 | 2 | 1 | 8 | 35* | -25
CCN(CC)S(=O)(=O)c1csc(C(=O)Nc2ccccn2)c1 | -4 | 27* | 0 | -8 | 2 | 0
CC(=O)NS(=O)(=O)c1ccc(NC(=O)COc2ccc(C(=O)c3ccccc3)cc2)cc1 | -6 | -8 | 0 | 13 | 1 | 6
COC(=O)C(CC(=O)c1ccc(Br)cc1)n1nc(C)cc1C (stereo not given) | -8 | -4 | 1 | -3 | 21 | -20
CCCN(CCC)CCCOC(=O)c1ccc(Cl)cc1Cl | -4 | -10 | 2 | 19 | 68* | -21
Cc1ccc2c(c1)[C@H]1[C@H](CO2)[C@H](c2ccccc2)[C@]2(C)C(=O)Nc3ccc(Cl)cc3C(=O)N12 | -6 | -16 | 1 | 9 | 35* | -22
C[C@H](O)[C@@H]1C(=O)N2CCc3c([nH]c4ccccc34)[C@@H]2C[C@@H]1N(C)S(=O)(=O)c1ccccc1 | -2 | -7 | 2 | -5 | 0 | -4
CC12CCC(=O)N1C(C(=O)NCc1ccc(Cl)cc1Cl)CS2 (stereo not given) | -4 | 7 | 0 | -4 | -15 | 9
CC(OC(=O)CC1CC2CCC1C2)C(=O)Nc1cccc(S(=O)(=O)N2CCOCC2)c1 (stereo not given) | 6 | 7 | 1 | 3 | -26 | 24*
CC(c1ccco1)N(C(=O)c1cccc(Br)c1)c1ccccn1 (stereo not given) | -9 | -18 | 1 | 14 | -8 | 7
OCC1(CCc2ccccc2)CCN(C/C=C/c2ccccc2)CC1 | -8 | -12 | 21* | 30 | 25 | -24
COc1ccc(S(=O)(=O)Nc2ccccc2C(=O)NCc2ccco2)cc1 | -3 | -2 | 1 | 15 | -7 | 6
O=C(N/N=C/c1ccc(O)cc1)/C(=C/c1ccccc1)CCO | -6 | 5 | 1 | -8 | 8 | -4
Cc1ccc(S(=O)(=O)N/N=C/c2ccc(OC3CSC3)cc2)cc1 | 29* | 17 | 17* | 11 | 37* | -4
CN(CCc1cn[nH]c1)Cc1nc(C(c2ccccc2)c2ccccc2)no1 | -14 | -6 | 1 | 18 | -3 | 6
O=C(NCCN1CCOCC1)C1CCN(c2ncnc3c2sc2cccc(F)c23)CC1 | -4 | 14 | 1 | 7 | 0 | -3
CC1CCCCN1C(=O)COC(=O)c1cc(-c2cccs2)nn1-c1ccccc1 (stereo not given) | -7 | -12 | 1 | 14 | 45* | -26
Cc1ccc(N/C(N)=N/c2nc(C)cc(C)n2)cc1 | -5 | -3 | 9 | 0 | -6 | -7
CCc1c(O)nc(SCC(=O)Nc2ccccc2)n(-c2ccccc2C)c1=O | 6 | -1 | 0 | 6 | -28 | 29*
CC(C)c1cccc(OCC(=O)Nc2ccc(S(=O)(=O)Nc3ccccn3)cc2)c1 | -8 | -22 | 1 | -2 | 3 | 4
O=S1(=O)CCOCCCN1Cc1ccccc1Br | -7 | -8 | 0 | 9 | -1 | 2
COc1ccccc1N(C)S(=O)(=O)c1ccc(C(=O)NCC(c2ccco2)N2CCCCC2)cc1 (stereo not given) | -7 | -3 | 2 | -1 | 6 | -4
CC(NC(=O)c1ccncc1)C(c1cccs1)N1CCOCC1 (stereo not given) | 5 | -18 | 1 | 21 | -11 | 10
COc1cccc(CC2(CO)CCCN(C/C=C/c3ccccc3OC)C2)c1 (stereo not given) | -12 | 0 | 5 | 3 | 3 | -20
Cc1ccc(N(C)C(=O)CCNC(=O)Cn2cnc3ccccc3c2=O)cc1C | -5 | 35* | 1 | 17 | -14 | 9
SMILES | CHRM1 agonist | CHO-K1 Ca antag | M1 ag parental | M1 PAM parental | CHRM1 antagonist | CHRM1 PAM
COc1ccc2ccccc2c1-c1sc(Nc2ccccc2)n[n+]1-c1ccc(F)cc1 | 7 | -9 | 16* | -3 | 28 | -20
CCOC(=O)c1[nH]c(C)c(/C(O)=C2\C(=O)C(=O)N(CCCN3CCOCC3)C2c2cccnc2)c1C (stereo not given) | -5 | 0 | 19* | 11 | 0 | 8
O=C(NC1CCCCC1)C(=O)c1c(-c2ccccc2)[nH]c2ccccc12 | -4 | 27* | 0 | -11 | -5 | 1
O=C(O)c1ccc(NC(=O)C2(c3ccccc3)CCCC2)cc1 | -1 | -8 | 0 | 10 | 5 | 1
CCOc1ccc(S(=O)(=O)NCCSCc2ccco2)cc1 | -6 | -5 | 2 | 3 | -7 | 4
COc1ccc(N(CC(=O)Nc2ccc(OC)c(Cl)c2)S(=O)(=O)c2c(C)noc2C)cc1 | -1 | -5 | 3 | 16 | 3 | -3
COc1ccc(-c2sc(Nc3ccccc3)n[n+]2-c2ccc(F)cc2)cc1Br | -5 | -7 | 0 | -1 | -7 | 5
Oc1ccc(-c2cnc3c(Nc4cccc(OC(F)(F)C(F)F)c4)nccn23)cc1 | 1 | 1 | 1 | -4 | 0 | -1
C[C@H]1CN=C(N(C)C)N1CC1CCCC1 | 12 | -10 | 1 | 10 | 4 | -4
COCCn1c(Cc2ccccc2)nnc1SCC(=O)Nc1oc(C)c2c(C)n[nH]c(=O)c12 | -2 | 6 | 0 | -22 | -2 | 7
COc1ccc(C(=O)Nc2ccc(Cl)cc2C(=O)N2CCCC(C)C2)cc1OC (stereo not given) | -2 | -2 | 3 | 6 | -8 | -4
Cc1occc1C(=O)N/N=C/c1ccccc1[N+](=O)[O-] | -3 | -14 | 1 | 16 | -11 | 7
C(=C\c1ccccc1)/CN1CCN(C(c2ccccc2)c2nnnn2C2CCCCC2)CC1 (stereo not given) | -6 | -10 | 0 | 3 | 43* | -26
Nc1c(C(=O)c2ccccc2)sc2nsc(SCCN3CCCC3)c12 | 11 | 10 | 16* | 8 | 55* | -26
CC(=O)c1ccc(OCC(=O)Nc2cccc(S(=O)(=O)N3CCCC3)c2)cc1 | -1 | 0 | 14 | -12 | 31* | -11
CCOC(=O)c1cnc(Cc2ccccc2)[nH]c1=O | -10 | -14 | 1 | -8 | 25* | -9
N#Cc1cc([N+](=O)[O-])cnc1N(CCO)CCO | -5 | -4 | 0 | 5 | 6 | 3
C=CCSc1nc2sc3c(c2c(=O)n1-c1ccccc1)CCN(C)C3 | -8 | 1 | 4 | 3 | 37* | -23
c1ccc(COc2ccc(OCCCCN3CCCC3)cc2)cc1 | -4 | -8 | 7 | 25 | 35* | -21
Cc1ccc[n+](CC(=O)Nc2ccc(C)c(C)c2)c1 | -9 | -6 | 0 | 17 | -6 | 7
COc1ccccc1C(=O)C1CCCN(Cc2cccc3nccnc23)C1 (stereo not given) | -4 | -10 | 5 | -10 | 45* | -19
